PubChem BioAssay AID1159580 (chemical genetic matrix, 2015)
Where “and” joins values, the source holds several entries; their conditions need not be identical. Equal entries are not always repeated. The campaign covered roughly 5,500 compounds. About 2,000 (36%) were called active. Not shown: some 18% with an inconclusive outcome. No stated cut-off is given here; in the data, active means normalized growth mostly below about 0.91 (no sharp cut-off); inconclusive means no clear call, values can overlap the other calls; inactive means mostly above about 0.92. The list shows a part of the results.

Experiment: chemical genetic growth profiling, strain panel (AID 1159580);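 further: tested at 20 µM; growth read once vehicle control cultures reached saturation at 30 °C; 1 = growth at the plate median or of vehicle wells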
Details: S. cerevisiae deletion strains, growth OD

Measured: normalized growth

CN(C)CCN(Cc1ccccc1)c1ccccn1
inactive: locus YAL013W, strain DEP1, stronger effect = lower value 0.988 | locus YAL021C, strain ccr4, stronger effect = lower value 1.01 | locus YAL026C, strain drs2, stronger effect = lower value 1.01 | locus YAL030W, strain snc1, stronger effect = lower value 1.02 | locus YBL061C, strain skt5, stronger effect = lower value 1.01 | locus YBR009C, strain hhf1, stronger effect = lower value 0.963 | locus YBR021W, strain FUR4, stronger effect = lower value 0.99 | locus YBR023C, strain chs3, stronger effect = lower value 1.01 | locus YBR171W, strain sec66, stronger effect = lower value 1.02 | locus YBR229C, strain ROT2, stronger effect = lower value 1.01 | locus YBR231C, strain swc5, stronger effect = lower value 1.02 | locus YBR279W, strain paf1, stronger effect = lower value 1.01 | locus YCL011C, strain gbp2, stronger effect = lower value 1 | locus YCL016C, strain dcc1, stronger effect = lower value 0.997 | locus YCL029C, strain bik1, stronger effect = lower value 0.972 | locus YCL061C, strain MRC1, stronger effect = lower value 1.03 | locus YCL069W, strain vba3, stronger effect = lower value 1.01 | locus YCR088W, strain abp1, stronger effect = lower value 0.997 | locus YDL005C, strain med2, stronger effect = lower value 1.01 | locus YDL035C, strain GPR1, stronger effect = lower value 1.01 | locus YDL040C, strain nat1, stronger effect = lower value 1.02 | locus YDL074C, strain BRE1, stronger effect = lower value 1.02 | locus YDL101C, strain DUN1, stronger effect = lower value 0.987 | locus YDL134C, strain PPH21, stronger effect = lower value 1 | locus YDL185W, strain tfp1, stronger effect = lower value 0.946 | locus YDL192W, strain arf1, stronger effect = lower value 0.98 | locus YDR001C, strain nth1, stronger effect = lower value 1.01 | locus YDR069C, strain doa4, stronger effect = lower value 1.03 | locus YDR101C, strain arx1, stronger effect = lower value 0.988 | locus YDR137W, strain rgp1, stronger effect = lower value 1.01 | locus YDR150W, strain NUM1, stronger effect = lower value 0.981 | locus YDR159W, strain sac3, stronger effect = lower value 0.981 | locus YDR162C, strain NBP2, stronger effect = lower value 0.989 | locus YDR195W, strain ref2 1.02 | locus YDR297W, strain sur2, stronger effect = lower value 1.02 | locus YDR318W, strain mcm21, stronger effect = lower value 1.01 | locus YDR334W, strain swr1, stronger effect = lower value 1.01 | locus YDR335W, strain msn5, stronger effect = lower value 1.02 | locus YDR388W, stronger effect = lower value 1 | locus YDR392W, strain spt3, stronger effect = lower value 0.999 | locus YDR502C, strain sam2, stronger effect = lower value 1.02 | locus YEL003W, strain gim4, stronger effect = lower value 1.02 | locus YEL037C, strain rad23, stronger effect = lower value 1.02 | locus YEL061C, strain CIN8 (second series), stronger effect = lower value 1.02 | locus YEL061C, strain CIN8, stronger effect = lower value 0.992 | locus YER015W, strain faa2, stronger effect = lower value 1.01 | locus YER016W, strain bim1, stronger effect = lower value 0.964 | locus YER110C, stronger effect = lower value 0.973 | locus YER111C, strain swi4, stronger effect = lower value 1.02 | locus YER155C, strain BEM2 (second series), stronger effect = lower value 1.05 | locus YER155C, strain BEM2, stronger effect = lower value 1 | locus YER167W, strain BCK2, stronger effect = lower value 0.996 | locus YFR010W, strain ubp6, stronger effect = lower value 1.03 | locus YGL078C, strain dbp3, stronger effect = lower value 0.991 | locus YGL086W, strain mad1, stronger effect = lower value 0.992 | locus YGL167C, strain pmr1, stronger effect = lower value 1.01 | locus YGL173C, strain kem1, stronger effect = lower value 1.03 | locus YGL227W, strain vid30, stronger effect = lower value 1.01 | locus YGL240W, strain doc1, stronger effect = lower value 1.04 | locus YGL248W, strain PDE1, stronger effect = lower value 1.01 | locus YGL253W, strain hxk2, stronger effect = lower value 1 | locus YGR078C, strain PAC10, stronger effect = lower value 0.988 | locus YGR135W, strain pre9, stronger effect = lower value 1.01 | locus YGR229C, strain SMI1, stronger effect = lower value 1 | locus YGR252W, strain gcn5, stronger effect = lower value 1.14 | locus YHR013C, strain ard1, stronger effect = lower value 0.984 | locus YHR027C, strain rpn1, stronger effect = lower value 1 | locus YHR030C, strain SLT2, stronger effect = lower value 0.968 and 0.97 | locus YHR079C, strain IRE1 (second series), stronger effect = lower value 0.999 | locus YHR079C, strain IRE1, stronger effect = lower value 0.953 | locus YHR094C, strain hxt1, stronger effect = lower value 0.967 | locus YHR129C, strain ARP1, stronger effect = lower value 0.994 | locus YHR142W, strain chs7, stronger effect = lower value 1.01 | locus YHR200W, strain rpn10, stronger effect = lower value 1 | locus YIL066C, strain RNR3, stronger effect = lower value 1 | locus YIL073C, strain SPO22, stronger effect = lower value 0.928 | locus YIL125W, strain kgd1, stronger effect = lower value 0.976 | locus YIR030C, strain dcg1, stronger effect = lower value 0.994 | locus YJL092W, strain hpr5, stronger effect = lower value 1.03 | locus YJL095W, strain BCK1 (second series), stronger effect = lower value 1.01 | locus YJL095W, strain BCK1, stronger effect = lower value 0.96 and 0.975 | locus YJL115W, strain asf1, stronger effect = lower value 1.02 | locus YJL129C, strain trk1, stronger effect = lower value 1.02 | locus YJL134W, strain LCB3, stronger effect = lower value 0.998 | locus YJL154C, strain vps35, stronger effect = lower value 1.01 | locus YJL164C, strain tpk1, stronger effect = lower value 1 | locus YJL166W, strain qcr8, stronger effect = lower value 1.04 | locus YJL168C, strain set2, stronger effect = lower value 0.982 | locus YJL187C, strain SWE1 (second series), stronger effect = lower value 0.985 | locus YJR043C, strain POL32, stronger effect = lower value 1.01 | locus YJR066W, strain TOR1, stronger effect = lower value 0.947
